# Source: PubChem (National Center for Advancing Translational Sciences (NCATS))
# Sampled rows, rich in hits. Any-hit rate of the full collection: about 0.5%.
# MLL CXXC-DNA inh: inhibitors of human MLL CXXC domain-DNA interaction; Q03164; MLL-CXXC / FITC-HOXA9 DNA fluorescence polarization; Potency, µM (top dose mostly 115 µM), without a hit: at the highest dose activity change, negative = inhibition, usual class: inhibitors; 290,000 tested, 0.037% active; AID 2662; active means well fitted inhibition curve with a large enough effect in the polarisation, with a control signal flat, not every such curve was filed as active; inconclusive means small, poorly fitted or top-dose-only effect, or effect the other way, or a change in a side signal; inactive means no such curve, though single readings can be large or run the other way; the % refers to the polarisation; further: potency means the concentration at half of the fitted maximal effect
#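 Fluorescence polarization: 7 uM MLL-CXXC (stock) preincubated 5 min with compounds, then 50 nM fluorescein-HOX-A9 DNA (stock) added; 30 min ambient. Buffer 50 mM Tris-HCl pH 7.5, 50 mM NaCl, 1 mM DTT, 0.05% BSA.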
# TexasRed fluor: alters Texas Red total fluorescence, flagging assay interference. 280,000 tested, 0.29% active. TRb/SRC2 Texas Red total fluorescence interference. Potency, µM (titrated, usually from 106 µM), without a hit: at the highest dose fluorescence change, negative = quenching; active means well fitted curve in either direction with a large enough effect; inconclusive means small, poorly fitted or top-dose-only effect; further: potency means the concentration at half of the fitted maximal effect; on the % scale 0 is the no-effect control and ±100 the full control effect
#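 Human TRb ligand-binding domain at 0.6 uM with 20 nM Texas Red SRC2 peptide in Tris buffer containing 1 uM T3 and 5% DMSO, incubated with compound 5 h at ambient temperature. Total fluorescence (555/632 nm) calculated as parallel + 2 × perpendicular.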
# TRb-SRC2 inh: inhibitors of human thyroid hormone receptor beta-SRC2 interaction. 280,000 tested, 0.065% active. TRbeta-SRC2 peptide binding, fluorescence polarization; receptor liganded with 1 µM T3. P10828. Potency, µM (titrated, usually from 106 µM), for inactives: top-dose activity change, negative = inhibition, usual class: inhibitors; active means well fitted inhibition curve with a large enough effect; inconclusive means small, poorly fitted or top-dose-only effect, or effect the other way;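 further: potency means the concentration at half of the fitted maximal effect; plate controls were bound peptide for no effect and peptide without receptor for full effect; nearly all actives have a fitted effect of over 50% in size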
#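 Fluorescence polarization of 20 nM Texas Red SRC2 peptide with 0.6 uM human TRb ligand-binding domain, in Tris buffer with 1uM T3 and 5% DMSO. Incubated 5 hr ambient; normalized to unbound and bound controls.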
# Menin-MLL TR inh: displaces Texas Red mutant MLL peptide from human menin; Potency, µM (series often up to 61.6 µM), inactives show top-dose FP activity change, negative = inhibition, hits mostly inhibitors; O00255; Menin + Texas Red MLL mutant peptide, fluorescence polarization; 270,000 tested, 0.23% active; active means well fitted inhibition curve with a large enough effect in the polarisation, with a control signal flat, not every such curve was filed as active; inconclusive means small, poorly fitted or top-dose-only effect, or effect the other way, or a change in a side signal; inactive means no such curve, though single readings can be large or run the other way; the % refers to the polarisation; further: potency means the concentration at half of the fitted maximal effect; % of control where 0% means no effect
# Target sequence (O00255 whole entry, looked up): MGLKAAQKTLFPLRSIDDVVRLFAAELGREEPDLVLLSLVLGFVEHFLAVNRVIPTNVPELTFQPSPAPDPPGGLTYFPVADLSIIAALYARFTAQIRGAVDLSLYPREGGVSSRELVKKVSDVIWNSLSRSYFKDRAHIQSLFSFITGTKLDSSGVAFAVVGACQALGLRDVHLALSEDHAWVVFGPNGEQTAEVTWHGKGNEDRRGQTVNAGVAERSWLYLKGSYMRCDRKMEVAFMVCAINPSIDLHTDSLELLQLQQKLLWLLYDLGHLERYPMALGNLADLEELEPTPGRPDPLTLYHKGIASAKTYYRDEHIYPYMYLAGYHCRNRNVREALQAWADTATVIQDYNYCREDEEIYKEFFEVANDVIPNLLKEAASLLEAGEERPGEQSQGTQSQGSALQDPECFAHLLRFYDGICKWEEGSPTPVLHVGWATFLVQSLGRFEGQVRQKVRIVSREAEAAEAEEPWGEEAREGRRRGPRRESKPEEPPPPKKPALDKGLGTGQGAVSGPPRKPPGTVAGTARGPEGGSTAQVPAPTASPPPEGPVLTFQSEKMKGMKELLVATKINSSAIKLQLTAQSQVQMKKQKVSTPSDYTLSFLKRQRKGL
# RGS12 GoLoco inh: inhibitors of human Gai1-RGS12 GoLoco interaction (red fluorophore); AID 880; Potency, µM (highest dose often 61.6 µM), for inactives: at the top dose activity, negative = inhibition, most hits filed as inhibitors; Gai1:RGS12 GoLoco peptide FP, rhodamine, 10 min; 230,000 tested, 0.44% active; active means well fitted inhibition curve with a large enough effect, not every such curve was filed as active; inactive means no such curve, though single readings can be large or run the other way; further: potency means the concentration at half of the fitted maximal effect; on the % scale 0 is the no-effect control and ±100 the full control effect; nearly all actives have a fitted effect of over 30% in size
# Menin-MLL FL inh: inhibitors of human menin-MLL interaction, wild-type MLL peptide. AID 1766. FP activity change, % at 61.4 µM. 290,000 tested, under 10 active. Fluorescence polarization, fluorescein-MLL peptide displacement from menin; active means well fitted curve in the direction sought with a large enough effect in the polarisation, not every such curve was filed as active; inconclusive means small, poorly fitted or top-dose-only effect, or effect the other way, or a change in a side signal; inactive means no such curve, though single readings can be large or run the other way; the % refers to the polarisation; further: % of control where 0% means no effect
# Numbers without * were called inactive; ? = inconclusive; . = no result given; ! = repeats disagree; [ ] = remark or other dose.
SMILES,MLL CXXC-DNA inh,TexasRed fluor,TRb-SRC2 inh,Menin-MLL TR inh,RGS12 GoLoco inh,Menin-MLL FL inh
Cc1cc(C)n2c(Nc3ccc(C(C)C)cc3)c(-c3ccsc3)nc2n1,.,-2%,5%,.,.,.
CCN(CC)c1cccc(OC2=NS(=O)(=O)c3ccccc32)c1,1%,45µM*[fluorescent],40µM*,10%,.,-1
O=C(O)c1cccc(N2C(=O)c3cc([N+](=O)[O-])cc4cc([N+](=O)[O-])cc(c34)C2=O)c1,32µM*,.,.,?,.,11
COc1cc(NC(=O)COC(=O)CNC(=O)c2ccc(C)cc2)c(C)cc1[N+](=O)[O-],5%,10µM*[quencher],-25%[53 µM],30%,-10%,-4
O=C(COC(=O)c1ccccc1NS(=O)(=O)c1cccs1)NCC12CC3CC(CC(C3)C1)C2,4%,1%,0%,21%,10%,5
CC(=O)N1CCN(C(=S)c2cccc([N+](=O)[O-])c2)CC1,4%,-2%,8%,1%,0%,1
O=C(Cn1cnc2sc(-c3ccccc3)cc2c1=O)NCc1ccco1,6%,-5%,6%,25µM*,8%,11
CCOc1ccccc1NC(=O)c1c(NCc2sccc2C)sc2c1CCCCC2,.,1%,-3%,.,.,.
CCCN1CCCc2ccccc21,-9%,-2%,-8%,25µM*,5%,1
CC1=C(C(=O)Nc2ccc(C)cc2Cl)C2(CCCCC2)OC1=O,.,0.0056µM*[quencher],-13%,.,.,.
CC1CCc2nc3ccc(S(=O)(=O)N4CCC(C(=O)NCc5ccccc5Cl)CC4)cc3c(C(=O)O)c2C1 (centres undefined),?,20µM*[quencher],-10%,?,.,2
Cc1c2cnn(CC(=O)Nc3c(F)c(F)cc(F)c3F)c(=O)c2c(C)n1Cc1ccccc1F,4%,-12%,7%,13µM*,84%,?
O=C1CCCC(O)=C1N=Nc1cccc(C(=O)O)c1,17%,3%,-27%,9%,-21%,0
FC(F)(F)c1cc(NC(=S)Nc2ccc3ccccc3c2)cc(C(F)(F)F)c1,.,-2%,3%,14%,-1%,-1
Cc1cc(=S)nc(-c2ccccn2)[nH]1,-12%,-1%,4%,.,-4%,4
CC(C)=CCC/C(C)=C\CO,.,1%[201 µM],6%[201 µM],.,.,.
CCN1C(=O)CCCc2ccccc21,4%,1%,-5%,-1%,7%,-1
C=CC(C)(CCC=C(C)C)OC(C)=O (centres undefined),.,-4%[201 µM],-3%[201 µM],.,.,.
CCOc1ccc(NC(=O)N2CCN(c3nnc(C)c4c(C)n(-c5ccccc5)nc34)CC2)cc1,.,0.0005µM*[quencher],-12%,.,.,.
CC12CCC(C[N+](C)(C)C1)C2(C)C (centres undefined),0%,-2%,8%,-11%,8.9µM*,0
COc1ccc(/C=C/C(=O)CC(=O)/C=C/c2cccc(O)c2OC)cc1O,.,?,?,67%,141%,?
O=C(C1=C(O)C(=O)N(c2nccs2)C1c1ccccc1)c1cc2ccccc2o1 (centres undefined),?,4%,2%,.,20µM*,?
Cc1ccc2cccc(NC(=O)COc3ccccc3Cl)c2n1,.,16µM*[quencher],-15%,.,.,.
O=C(CSc1ncnc2scc(-c3ccccc3)c12)N1CCN(Cc2ccc3c(c2)OCO3)CC1,14%,45µM*[fluorescent],4%,-11%,.,?
CCOc1ccc(C(=O)N/N=C/c2ccc(-c3ccc(S(=O)(=O)Nc4ncccn4)cc3)o2)cc1,-1%,-6%,-13%,.,30%,8
SMILES,MLL CXXC-DNA inh,TexasRed fluor,TRb-SRC2 inh,Menin-MLL TR inh,RGS12 GoLoco inh,Menin-MLL FL inh
COc1ccc(NC(=O)c2c(NCc3ccc(C)o3)sc3c2CCCCC3)c(OC)c1,.,112µM*[quencher],-25%,.,.,.
COc1cccc([C@@H]2Oc3ccc(OC)cc3C[C@H]2OC(=O)Nc2cc(OC)c(OC)c(OC)c2)c1,.,-3%,6%,10%,6%,-7
NC(=O)SCC(=O)Nc1ccc(Cl)cc1,21%,0%,0%,2%,8%,6
Cc1nn(-c2ccccc2)c(N2CCCC2)c1/C=N/NC(=O)c1ccccc1O,1%,-2%,7%,0%,7%,0
CCc1ccc(S(=O)(=O)/N=C2/C=C(Sc3ncn[nH]3)C(=O)c3ccccc32)cc1,-4%,-21%,20µM*,?,-26%,-1
CCCCCCc1ccc(N)cc1,.,1%[201 µM],-8%[201 µM],.,.,.
O=C(/C=C/Nc1ccc(F)cc1F)c1cccs1,14%,-3%,-27%,?,27%,?
Cn1cc(/C=N/n2cnc3scc(-c4ccc(Cl)cc4)c3c2=O)c2ccccc21,6%,-4%,-2%,11µM*,16%,0
CCN1C=C(Cc2ccc(OC)cc2)C2=C(C1)C(c1ccc(OC)cc1)C(C#N)=C(N)O2 (centres undefined),0%,50µM*[fluorescent],?,?,76%,?
CSc1nc2ccc(NS(=O)(=O)c3cccc(Cl)c3Cl)cc2s1,3%,1.1µM*[quencher],-9%[53 µM],?,23%,10
CCCC1OC23CCCCC2C(C#N)(C(=N)O3)C1(C#N)C#N (centres undefined),-24%,9%,-21%,-7%,28µM*,-26
CN(C)/[N+]([O-])=N/Oc1cc(O/[N+]([O-])=N/N2CCCC2CO)c([N+](=O)[O-])cc1[N+](=O)[O-] (centres undefined),.,-6%,-5%,21%,.,-2
COc1ccccc1-c1csc(NC(=O)c2cc(-c3cccs3)nc3ccccc23)n1,11%,0%,6%,8.9µM*,0%,7
CCN1c2ccccc2N(C)C1(C)c1ccccc1 (centres undefined),4%,45µM*[fluorescent],?,?,8.9µM*,?
COCCCNC(=O)C1CCN(C(=O)c2cc3sccc3n2Cc2ccc(Cl)cc2)CC1,.,?,-1%,.,.,.
CCCCNc1c(C(=O)OCC)c(C)nc2c1cnn2CC,7%,-2%,3%,40µM*!,-9%,9
C[C@H](CCC(=O)O)[C@H]1CC[C@]2(C)[C@@H]3C(=O)C[C@H]4C(C)(C)[C@@H](O)CC[C@]4(C)[C@H]3C(=O)C[C@@]12C,.,.,.,.,3%[14.2 µM],.
NC(=S)COc1ccccc1,-5%,14%,-22%,.,22µM*,-1
CCn1cnc2cc(NCc3ccccc3Cl)ccc21,12%,.,.,6%,.,5
CCOc1ccc(C2C(C(=O)Nc3ccccc3C)=C(C)Nc3nnnn32)cc1 (centres undefined),.,-13%,1%,.,.,.
CCC1OC23CCCCC2C(C#N)(C(=N)O3)C1(C#N)C#N (centres undefined),-13%,2%,-2%,?,35µM*,?
CCOC(=O)c1sc(NC(=O)CN2C(=O)c3cccc4cccc(c34)C2=O)nc1C,26%,-3%,-6%,4µM*,9%,-1
COc1ccc(NS(=O)(=O)c2cc(NC(=O)c3ccco3)ccc2N2CCCCC2)cc1,0%,0%,5%,16%,8.9µM*,4
COCCNC(=O)C1CCN(C(=O)c2cc3sccc3n2Cc2ccc(Cl)cc2)CC1,.,28µM*[quencher],-6%,.,.,.
O=C(/C=C/Nc1ccccc1F)c1cccs1,29%,-2%,-14%,4%,8.9µM*,9
